Inconclusive results are not listed. A number with no mark means an inactive call. Calls of active or inactive are those of the source. Calls follow the shape of the dose curve; as a rule, active = well fitted cell-killing curve with a large enough effect; inconclusive = small, poorly fitted or top-dose-only effect, or effect the other way; inactive = no such curve, though single readings can be large or run the other way.

Assay [1] in a line: Quantitative High-Throughput drug screen in 47 multiple myeloma cell lines against the NCATS MIPE library collection: MM1S_ATCC cell viability assay (AID 1918980). Also: nearly all actives have a fitted effect of over 45% in size. Put shortly: (§1)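 Myeloma cells (500/well) treated with MIPE 4.0 compounds for 48 h at 37 °C, 5% CO2. Viability read as ATP via CellTiter-Glo luminescence after 5 min at RT; DMSO-only wells = 100%, media-only = 0% viability.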

Assay [2] can be described thus: Quantitative High-Throughput drug screen in 47 multiple myeloma cell lines against the NCATS MIPE library collection: MM1R_ATCC cell viability assay (AID 1918981). Also: nearly all actives have a fitted effect of over 35% in size. Put shortly:
as §1

The nature of assay [3]: Quantitative High-Throughput drug screen in 47 multiple myeloma cell lines against the NCATS MIPE library collection: KMS28PE_JCRB cell viability assay (AID 1918983). Also: nearly all actives have a fitted effect of over 35% in size. Put shortly:
as §1

A short description of assay [4]: Quantitative High-Throughput drug screen in 47 multiple myeloma cell lines against the NCATS MIPE library collection: KMS34_JCRB cell viability assay (AID 1918985). Also: nearly all actives have a fitted effect of over 40% in size. Put shortly:
as §1

Assay [5] in a line: Quantitative High-Throughput drug screen in 47 multiple myeloma cell lines against the NCATS MIPE library collection: OCIMY5_PLB cell viability assay (AID 1918988). Also: nearly all actives have a fitted effect of over 65% in size. Put shortly: as §1
Assay [6] is described as follows: Quantitative High-Throughput drug screen in 47 multiple myeloma cell lines against the NCATS MIPE library collection: OPM1_PLB cell viability assay (AID 1918989). Also: nearly all actives have a fitted effect of over 40% in size. In a few lines: as §1
A short description of assay [7]: Quantitative High-Throughput drug screen in 47 multiple myeloma cell lines against the NCATS MIPE library collection: SKMM1_PLB cell viability assay (AID 1919863). Also: nearly all actives have a fitted effect of over 35% in size. The following applies: SKMM1 myeloma viability, CellTiter-Glo ATP, 48 h; viability: hits give low values. In a few lines: as §1
A short description of assay [8]: Quantitative High-Throughput drug screen in 47 multiple myeloma cell lines against the NCATS MIPE library collection: L363_DSMZ cell viability assay (AID 1918984). Also: nearly all actives have a fitted effect of over 40% in size. In a few lines: as §1
Assay [9] in a line: Quantitative High-Throughput drug screen in 47 multiple myeloma cell lines against the NCATS MIPE library collection: OCIMY7_PLB cell viability assay (AID 1918987). Also: nearly all actives have a fitted effect of over 65% in size. The note with it: OCI-MY7 myeloma viability, CellTiter-Glo ATP, 48 h; viability (% of DMSO): at 45.8 µM (top of the series). Put shortly:
as §1

Assay [10] is described as follows: Quantitative High-Throughput drug screen in 47 multiple myeloma cell lines against the NCATS MIPE library collection: LP1_DSMZ cell viability assay (AID 1918982). Also: nearly all actives have a fitted effect of over 35% in size. Put shortly:
as §1
Potency is read from the fitted curve at half-maximal effect.

As to `N#Cc1ccc(COC[C@H]2O[C@@H](n3c(NCc4ccc(Cl)c(Cl)c4)nc4c(N)ncnc43)[C@@H](O)[C@@H]2O)cc1`, the Potency was 18.7 µM (active) in assay [1]; 3.72 µM (active) in assay [2]; 5.9 µM (active) in assay [3]; 16.6 µM (active) in assay [4]; 3.72 µM (active) in [5]; 5.26 µM (active) in assay [6]. In addition, the Potency in [7] is 2.96 µM (active).

Turning to `CC(=O)C1=C(O)C=C2Oc3c(C(C)=O)c(O)c(C)c(O)c3C2(C)C1=O` (configuration not stated), the Potency result in assay [1], in [2], in [3] and in assay [4] was “inactive” in each case. For the same compound, the Potency in assay [5] is 0.0012 µM (active).

As to `O=C1NC(=O)C(=Cc2ccc3nccc(-c4ccncc4)c3c2)S1`, the Potency in assay [1] is 0.118 µM (active); in [2] it was 0.105 µM (active); in assay [3], 0.372 µM (active); in [8] it was 0.0469 µM (active); in assay [4] it was 0.296 µM (active); in [9] it was 0.0662 µM (active). In addition, the figures for the Potency in [5], in assay [6] and in assay [7] were 0.526 µM (active), 0.0743 µM (active) and 0.59 µM (active), respectively.

Regarding `O=C(O)C[C@H](O)C[C@H](O)C=Cc1c(C2CC2)nc2ccccc2c1-c1ccc(F)cc1`, the Potency was 5.26 µM (active) in [1]; 5.9 µM (active) in assay [2]; 14.8 µM (active) in assay [3]; 5.26 µM (active) in assay [8]; 2.35 µM (active) in [9]; 20.9 µM (active) in assay [5]. For the same compound, the results for the Potency in [6] and in assay [7] were 2.64 µM (active) and 11.8 µM (active), respectively.

For `COc1cc([C@@H]2c3cc4c(cc3[C@H](O)[C@H]3COC(=O)[C@@H]23)OCO4)cc(OC)c1OC`, the Potency in assay [1] is 0.833 µM (active); in [2], 0.526 µM (active); in assay [3], 0.148 µM (active); in [8], 0.0662 µM (active); in [4] it was 0.0833 µM (active); in assay [9], 0.0469 µM (active). Besides, the Potency is 0.187 µM (active) in assay [6] and 0.059 µM (active) in assay [7].

In the case of `C[C@H]1C[C@H]2[C@@H]3CCC4=CC(=O)C=C[C@]4(C)[C@@H]3C(=O)C[C@]2(C)[C@@]1(O)C(=O)CO`, the Potency entry in [1], in assay [2], in [10], in assay [5] and in assay [6] was “inactive” in each case.

Turning to `CCNC(=O)c1cc2c(-c3cc(OCCN4CCCC4)c(Cl)cc3Cl)nc(N)nc2s1`, the Potency in [1] is 1.66 µM (active); in [2] it was 2.09 µM (active); in assay [8], 0.418 µM (active); in [4], 1.32 µM (active); in assay [9] it was 0.372 µM (active); in assay [5], 0.743 µM (active). The Potency in assay [6] was 0.833 µM (active); in [7], 2.35 µM (active).

Consider `C[C@]12CCC(=O)C=C1[C@@H]1CC1[C@H]1[C@H]3[C@@H]4C[C@H]4[C@@]4(CCC(=O)O4)[C@@]3(C)CC[C@H]12` (some centres not stated), for which the Potency entry in assay [1], in assay [2], in assay [8] and in [6] was “inactive” each time.

As for `COc1cc(OC)cc(-c2ccc3ncc4ccc(=O)n(-c5ccc(N6CCNCC6)c(C(F)(F)F)c5)c4c3c2)c1`, the Potency in [1] is 3.32 µM (active); in assay [10], 5.9 µM (active); in assay [3], 5.26 µM (active); in [8] it was 0.833 µM (active); in assay [4] it was 6.62 µM (active); in assay [9], 1.18 µM (active). The Potency is 1.32 µM (active) in assay [5], 4.69 µM (active) in assay [6] and 13.2 µM (active) in [7].

As for `CN1CCCN(C(=O)c2cccc(-c3ccc(C=C4C(=O)Nc5ccc(Cl)cc54)o3)c2)CC1`, the Potency in assay [1] was 14.8 µM (active); in [2] it was 5.9 µM (active); in assay [8] it was 6.62 µM (active); in assay [4], 16.6 µM (active); in [9] it was 10.5 µM (active); in assay [5] it was 9.35 µM (active). The results for the Potency in [6] and in assay [7] were 23.5 µM (active) and 14.8 µM (active), respectively.

In the case of `Cn1cnc(=N)c2[nH]cnc21`, the Potency is 0.0935 µM (active) in [1]; 0.166 µM (active) in assay [10]; 0.105 µM (active) in assay [3]; 0.132 µM (active) in assay [8]; 0.132 µM (active) in assay [4]; 0.0662 µM (active) in [9]. Moreover, the Potency is 0.132 µM (active) in assay [5], 0.0662 µM (active) in assay [6] and 0.209 µM (active) in [7].

In the case of `COC1=C2C[C@@H](C)C[C@H](OC)[C@@H](O)[C@@H](C)C=C(C)[C@H](OC(N)=O)[C@@H](OC)C=CC=C(C)C(=O)NC(=CC1=O)C2=O`, the Potency in assay [1] is 0.059 µM (active); in assay [10], 1.18 µM (active); in [3], 0.132 µM (active); in assay [8] it was 7.43 µM (active); in assay [4], 0.166 µM (active); in [9], 0.0743 µM (active). Moreover, the Potency was 0.418 µM (active) in assay [6] and 2.09 µM (active) in assay [7].

For `Nc1ccc(C(=O)Nc2cccc(-c3nc(N4CCOCC4)c4oc5ncccc5c4n3)c2)cn1`, the Potency in assay [1] is 23.5 µM (active); in assay [2], 13.2 µM (active); in assay [8] it was 1.18 µM (active); in [4] it was 7.43 µM (active); in [9], 3.32 µM (active); in [5] it was 5.9 µM (active). The results for the Potency in assay [6] and in assay [7] were 1.48 µM (active) and 23.5 µM (active), respectively.

Take `CCOc1cc2ncc(C#N)c(Nc3ccc(OCc4ccccn4)c(Cl)c3)c2cc1NC(=O)C=CCN(C)C`: the Potency was 0.526 µM (active) in [1]; 11.8 µM (active) in [2]; 0.469 µM (active) in assay [8]; 10.5 µM (active) in assay [4]; 0.0526 µM (active) in assay [9]; 0.833 µM (active) in assay [5].

Turning to `COc1cc(N2CCC(C(N)=O)CC2)ccc1Nc1nc(N)c(Cl)c(Nc2ccccc2S(=O)(=O)C(C)C)n1`, the Potency in assay [1] is 0.743 µM (active); in assay [2], 1.18 µM (active); in assay [8], 0.0148 µM (active); in [4], 2.96 µM (active); in [9], 0.209 µM (active); in assay [6], 5.9 µM (active).

For `CCC(C(=O)O)C1CCC(C)C(C(C)C(O)C(C)C(=O)C(CC)C2OC3(C=CC(O)[C@@]4(CC[C@](C)(C5CC[C@@](O)(CC)C(C)O5)O4)O3)C(C)CC2C)O1` (some centres not stated), the Potency in assay [1] is 2.35 µM (active); in assay [10], 4.69 µM (active); in assay [3] it was 16.6 µM (active); in assay [8], 0.833 µM (active); in [4] it was 6.62 µM (active); in [9] it was 2.96 µM (active). Moreover, the Potency is 0.372 µM (active) in assay [5], 1.32 µM (active) in [6] and 2.64 µM (active) in assay [7].

The values above are taken from PubChem BioAssay (NCATS).
